Values joined by “and” are separate entries in the source; they are usually repeats but may differ in a detail not shown here. Identical values can stand only once. Results filed as inconclusive are left out. A structure can be active in one record and inactive in another. Active and inactive are the calls of the source. How the source made its calls, unless noted: active means hit-call score of the fitted dose curve at least 0.9, where 1 is the maximum; inactive means score below 0.9.
How the values were obtained:
[1] = ATG_PBREM_CIS: Attagene CIS-FACTORIAL HepG2 Assay for human Phenobarbital-responsive Enhancer Module (PBREM) (AID 2282955); settings: HepG2 PBREM cis-reporter, Attagene multiplexed transcription; actives raise or lower the signal
Method in brief: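 Measures endogenous factor action on a phenobarbital-responsive enhancer module. HepG2 transiently carrying cis reporters, 24 h treatment, mRNA read-out by RT-PCR plus capillary electrophoresis.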

[2] = target: Paired box protein Pax-6 (Homo sapiens) (UniProt P26367); experiment: ATG_Pax6_CIS: Attagene CIS-FACTORIAL HepG2 Assay for human Paired Box 6 (PAX6) (AID 2282956); settings: HepG2 CIS-FACTORIAL PAX6 reporter transcription, RNA readout; actives raise or lower the signal
Method in brief: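 Fluorescent RT-PCR products separated by capillary electrophoresis report PAX6-linked promoter mRNA in HepG2 cells 24 h post-dose. Curves fitted bidirectionally, DMSO as negative control.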

[3] = ATG_PPRE_CIS: Attagene CIS-FACTORIAL HepG2 Assay for human Peroxisome Proliferator-activated Response Element (PPRE) (AID 2282958); settings: HepG2 PPRE cis-element reporter, Attagene transcription factor profiling; actives raise or lower the signal
Method in brief: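 PPRE activity in HepG2: transient cis-reporter transfection, 24 h compound incubation, reporter mRNA by RT-PCR and CE fluorescence; gain/loss fitted against DMSO.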

[4] = ATG_RORE_CIS: Attagene CIS-FACTORIAL HepG2 Assay for human RAR-related Orphan Receptor Element (RORE) (AID 2282959); settings: HepG2 Attagene cis-factorial RORE reporter, mRNA; actives raise or lower the signal
Method in brief: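 A 24-hour exposure of transfected HepG2 hepatoma cells precedes RNA isolation and reporter RT-PCR. Labeled products are digested with HpaI and resolved by capillary electrophoresis, with gain or loss of signal scored relative to DMSO.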

[5] = ATG_Sox_CIS: Attagene CIS-FACTORIAL HepG2 Assay for human SRY-box transcription factor (SOX) (AID 2282960); settings: HepG2 Attagene cis-factorial SOX reporter, mRNA; actives raise or lower the signal
Method in brief: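 HepG2, cis reporter units, 24 h exposure. Reporter mRNA: RT-PCR → FAM labelling → HpaI → CE fluorescence. Bidirectional fit vs DMSO.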

[6] = target: Transcription factor Sp1 (Homo sapiens) (UniProt P08047); experiment: ATG_Sp1_CIS: Attagene CIS-FACTORIAL HepG2 Assay for human Specificity Protein 1 (Sp1) (AID 2282961); settings: HepG2 Sp1 cis-reporter transcription, actives raise or lower the signal
Method in brief: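 Liver-derived HepG2 cells, cis-element reporter library, 24 h treatment; RNA isolated, cDNA amplified with reporter-specific primers, FAM-labeled fragments sized on capillary analyzer. DMSO baseline, bidirectional curve fit.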

[7] = ATG_SREBP_CIS: Attagene CIS-FACTORIAL HepG2 Assay for human Sterol Regulatory Element Binding (SREBP) (AID 2282962); settings: HepG2 Attagene cis-factorial SREBP reporter, mRNA; actives raise or lower the signal
Method in brief: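 Endogenous factor activity is measured in HepG2 through multiplexed reporter units under cis-element control. Following a 24 h incubation, reporter transcripts are reverse-transcribed, PCR-amplified and sized by capillary electrophoresis; activity is fitted in both directions relative to DMSO.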

[8] = target: Signal transducer and activator of transcription 3 (Homo sapiens) (UniProt P40763); experiment: ATG_STAT3_CIS: Attagene CIS-FACTORIAL HepG2 Assay for human Signal Transducer and Activator of Transcription 3 (STAT3) (AID 2282963); settings: HepG2, Attagene cis-factorial STAT3 reporter transcription; actives raise or lower the signal
Method in brief: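 HepG2, MRTU-transfected, 24 h dosing. RNA → RT → PCR → FAM label → HpaI → CE. Bidirectional fit vs DMSO.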

[9] = ATG_TA_CIS: Attagene CIS-FACTORIAL HepG2 Assay for human TA Basal Promoter (AID 2282964); settings: HepG2 Attagene CIS-factorial TA basal promoter reporter; actives raise or lower the signal
Method in brief: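 Transient MRTU transfection of HepG2 preceded 24 h compound exposure. Reporter mRNA levels were then read by RT-PCR with capillary electrophoresis, and this background-control endpoint was fitted bidirectionally to DMSO.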

[10] = ATG_TCF_b_cat_CIS: Attagene CIS-FACTORIAL HepG2 Assay for human T-Cell-Factor with beta-catenin (TCF/b-cat) (AID 2282965); settings: HepG2 TCF/beta-catenin cis-reporter transcription, actives raise or lower the signal
Method in brief: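 HepG2 cells transiently transfected with multiple cis-promoter-regulated reporter transcription units, so endogenous transcription factor activity is measured. Reporter mRNA read 24 hours after dosing by RT-PCR, fluorescent labelling and capillary electrophoresis; bidirectional fitting against DMSO.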

[11] = ATG_TAL_CIS: Attagene CIS-FACTORIAL HepG2 Assay for human TAL Basal Promoter (AID 2282966); settings: HepG2 Attagene cis-factorial TAL promoter reporter; actives raise or lower the signal;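 further: background control endpoint measuring basal TAL promoter reporter mRNA not a specific factor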
Method in brief: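 Human hepatoma HepG2 cells, transfected with promoter-regulated reporter units, were treated 24 h. Reporter transcript levels, measured through RT-PCR and capillary electrophoresis, were fitted for gain or loss relative to DMSO.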

[12] = ATG_TGFb_CIS: Attagene CIS-FACTORIAL HepG2 Assay for human Transforming Growth Factor (TGF) (AID 2282967); settings: HepG2 Attagene CIS TGFb reporter, mRNA transcription; actives raise or lower the signal
Method in brief: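 After a 24-hour incubation with compound, transfected HepG2 cells were lysed for RNA; reporter cDNA was amplified, fluorescently end-labeled and separated by CE. DMSO served as baseline for bidirectional fits.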

[13] = ATG_VDRE_CIS: Attagene CIS-FACTORIAL HepG2 Assay for human Vitamin D Receptor Element (VDRE) (AID 2282968); settings: HepG2 VDRE cis-reporter transcription, actives raise or lower the signal
Method in brief: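 Steps: transfect HepG2 with multiple reporter transcription units; dose chemicals 24 h; isolate RNA; RT-PCR; label with 6-FAM primer extension; HpaI digest; capillary electrophoresis. Curves fitted both directions against DMSO.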

[14] = target: Nuclear receptor subfamily 1 group I member 3 (Homo sapiens) (UniProt Q14994); experiment: ATG_CAR_TRANS: Attagene TRANS-FACTORIAL HepG2 Assay for human Constitutive Androstane Receptor (CAR) (AID 2282969; active means hit-call score of the fitted dose curve at least 0.9, where 1 is the maximum;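 further: activators raise reporter mRNA above DMSO so AC50 marks induction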); settings: HepG2 Attagene TRANS-FACTORIAL CAR reporter
Method in brief: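 Steps: transient transfection of HepG2 with multiple GAL4-UAS reporter units; 24 h compound incubation; RNA isolation, RT-PCR, 6-FAM primer extension, HpaI digest; capillary electrophoresis. Gain-of-signal relative to DMSO negative control.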

[15] = target: Estrogen receptor (Homo sapiens) (UniProt P03372); experiment: ATG_ERa_TRANS: Attagene TRANS-FACTORIAL HepG2 Assay for human Estrogen Receptor alpha (ERa) (AID 2282970; active means hit-call score of the fitted dose curve at least 0.9, where 1 is the maximum); settings: HepG2 Attagene TRANS ERa GAL4 reporter, mRNA
Method in brief: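 Signal derives from fluorescence of labelled reporter PCR fragments separated by capillary electrophoresis. HepG2 cells transiently carrying multiple GAL4-UAS reporter units were treated 24 hours, and induction above DMSO baseline was fitted as activity.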

[16] = target: Steroid hormone receptor ERR1 (Homo sapiens) (UniProt P11474); experiment: ATG_ERRa_TRANS: Attagene TRANS-FACTORIAL HepG2 Assay for human Estrogen-Related Receptor alpha (ERRa) (AID 2282971; active means hit-call score of the fitted dose curve at least 0.9, where 1 is the maximum); settings: HepG2 Attagene TRANS reporter, ERRa transactivation
Method in brief: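 Signal gain relative to DMSO for an ERRa-Gal4 chimeric receptor, read as reporter mRNA by RT-PCR/capillary electrophoresis. Human HepG2 liver cells, transient multiplex reporter transfection, 24 h chemical exposure.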

[17] = target: X-box-binding protein 1 (Homo sapiens) (UniProt P17861); experiment: ATG_Xbp1_CIS: Attagene CIS-FACTORIAL HepG2 Assay for human X-box Binding Protein 1 (XBP1) (AID 2282972); settings: HepG2 XBP1 cis-element reporter, Attagene multiplex; actives raise or lower the signal
Method in brief: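 Multiplexed cis-reporter readout in transfected HepG2 liver cells. Exposure lasted 24 hours. Activity in either direction was fitted against DMSO as negative control and baseline.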

[18] = ATG_GAL4_TRANS: Attagene TRANS-FACTORIAL HepG2 Assay for GAL4 (Internal Marker) (AID 2282976; active means hit-call score of the fitted dose curve at least 0.9, where 1 is the maximum); settings: HepG2 Attagene TRANS GAL4 internal marker reporter
Method in brief: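 Liver HepG2 line bearing multiplexed GAL4-UAS reporter constructs; 24 h chemical treatment. Transcripts were quantified as fluorescent fragments on capillary electrophoresis after RT-PCR and HpaI cut, with activity fitted upward from DMSO.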

[19] = ATG_PXRE_CIS: Attagene CIS-FACTORIAL HepG2 Assay for human Pregnane X Receptor Element (PXRE) (AID 2282957); settings: HepG2 Attagene CIS-FACTORIAL PXRE reporter, mRNA; actives raise or lower the signal
Method in brief: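 Bidirectional activity, baselined to DMSO, derived from reporter mRNA fluorescence (RT-PCR plus capillary electrophoresis) in HepG2 cells bearing cis-promoter reporter units, 24 h exposure.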

[20] = ATG_M_19_TRANS: Attagene TRANS-FACTORIAL HepG2 Assay for M19 Transcription Factor (Internal Marker) (AID 2282974; active means hit-call score of the fitted dose curve at least 0.9, where 1 is the maximum); settings: HepG2 Attagene TRANS-FACTORIAL M19 internal marker reporter
Method in brief: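 Transfected HepG2 (GAL4-UAS MRTUs), 24 h compound, TriZol RNA, DNase-treated RT, reporter PCR, FAM label, HpaI digest, CE fluorescence; gain vs DMSO.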

Measured: AC50

Signal transducer and activator of transcription 3 (Homo sapiens), sequence (P40763 whole entry, looked up): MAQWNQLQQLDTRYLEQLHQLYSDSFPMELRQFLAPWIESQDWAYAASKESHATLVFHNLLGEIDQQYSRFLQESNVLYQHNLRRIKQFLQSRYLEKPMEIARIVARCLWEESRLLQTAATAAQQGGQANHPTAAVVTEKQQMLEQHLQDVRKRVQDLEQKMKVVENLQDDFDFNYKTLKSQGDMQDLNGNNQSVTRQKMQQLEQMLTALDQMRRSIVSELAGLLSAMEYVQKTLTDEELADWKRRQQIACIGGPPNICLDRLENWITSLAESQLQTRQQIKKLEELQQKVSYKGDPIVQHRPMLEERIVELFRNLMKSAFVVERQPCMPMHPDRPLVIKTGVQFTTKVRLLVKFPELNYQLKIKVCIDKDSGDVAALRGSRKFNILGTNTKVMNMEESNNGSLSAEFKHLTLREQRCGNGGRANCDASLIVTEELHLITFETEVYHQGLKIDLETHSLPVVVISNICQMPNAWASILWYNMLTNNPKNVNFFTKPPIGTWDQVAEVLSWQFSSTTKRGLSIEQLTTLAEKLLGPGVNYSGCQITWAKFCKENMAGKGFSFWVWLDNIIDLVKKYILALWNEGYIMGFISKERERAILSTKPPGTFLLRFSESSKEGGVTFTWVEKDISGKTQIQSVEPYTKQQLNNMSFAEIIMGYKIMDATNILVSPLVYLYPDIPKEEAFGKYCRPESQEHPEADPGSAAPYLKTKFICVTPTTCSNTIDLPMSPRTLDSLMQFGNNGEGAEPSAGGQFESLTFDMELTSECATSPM
Transcription factor Sp1 (Homo sapiens), sequence (P08047 whole entry, looked up, the tested form may be a part): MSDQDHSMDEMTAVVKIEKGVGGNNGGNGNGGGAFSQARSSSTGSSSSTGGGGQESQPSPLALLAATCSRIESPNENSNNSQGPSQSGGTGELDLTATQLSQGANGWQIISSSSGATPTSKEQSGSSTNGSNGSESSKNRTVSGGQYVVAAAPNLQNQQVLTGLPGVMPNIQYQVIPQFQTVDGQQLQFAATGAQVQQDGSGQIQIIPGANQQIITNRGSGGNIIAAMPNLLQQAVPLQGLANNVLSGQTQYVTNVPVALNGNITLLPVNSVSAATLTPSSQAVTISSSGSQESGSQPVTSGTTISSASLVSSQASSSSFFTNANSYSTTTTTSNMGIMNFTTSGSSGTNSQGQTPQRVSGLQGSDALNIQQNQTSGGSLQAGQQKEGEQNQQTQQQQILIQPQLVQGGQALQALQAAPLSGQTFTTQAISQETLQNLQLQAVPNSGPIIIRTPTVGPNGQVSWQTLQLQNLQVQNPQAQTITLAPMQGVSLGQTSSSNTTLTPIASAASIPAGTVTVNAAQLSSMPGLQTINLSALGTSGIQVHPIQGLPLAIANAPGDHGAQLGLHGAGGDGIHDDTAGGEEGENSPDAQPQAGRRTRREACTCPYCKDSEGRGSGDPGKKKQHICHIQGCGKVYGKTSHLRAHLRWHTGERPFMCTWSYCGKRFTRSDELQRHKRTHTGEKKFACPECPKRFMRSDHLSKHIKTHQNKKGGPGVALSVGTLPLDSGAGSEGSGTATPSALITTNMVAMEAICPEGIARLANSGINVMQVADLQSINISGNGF
X-box-binding protein 1 (Homo sapiens), sequence (P17861 whole entry, looked up): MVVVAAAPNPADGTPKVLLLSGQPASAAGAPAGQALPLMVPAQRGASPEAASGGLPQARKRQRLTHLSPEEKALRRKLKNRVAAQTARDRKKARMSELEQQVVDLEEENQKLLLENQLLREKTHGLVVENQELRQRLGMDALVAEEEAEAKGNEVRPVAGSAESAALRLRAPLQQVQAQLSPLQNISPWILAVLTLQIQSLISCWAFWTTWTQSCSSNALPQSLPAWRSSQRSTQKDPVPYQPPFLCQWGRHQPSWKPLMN
Estrogen receptor (Homo sapiens), sequence (P03372 whole entry, looked up, the tested form may be a part): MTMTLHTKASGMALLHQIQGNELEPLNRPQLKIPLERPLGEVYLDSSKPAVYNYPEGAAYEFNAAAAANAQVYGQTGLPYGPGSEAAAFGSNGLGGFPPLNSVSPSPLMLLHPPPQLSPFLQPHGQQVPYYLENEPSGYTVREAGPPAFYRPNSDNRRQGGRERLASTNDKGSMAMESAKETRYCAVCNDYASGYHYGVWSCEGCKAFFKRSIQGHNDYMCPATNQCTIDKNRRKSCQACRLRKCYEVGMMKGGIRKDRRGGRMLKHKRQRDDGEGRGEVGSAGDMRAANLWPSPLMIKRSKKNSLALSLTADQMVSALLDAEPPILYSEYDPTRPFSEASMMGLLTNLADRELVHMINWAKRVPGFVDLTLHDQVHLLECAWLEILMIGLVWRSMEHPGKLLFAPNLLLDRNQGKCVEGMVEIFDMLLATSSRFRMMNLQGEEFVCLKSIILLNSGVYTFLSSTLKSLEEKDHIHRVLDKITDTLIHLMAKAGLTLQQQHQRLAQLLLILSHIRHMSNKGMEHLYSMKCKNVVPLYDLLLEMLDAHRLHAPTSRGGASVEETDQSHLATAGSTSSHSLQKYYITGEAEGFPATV
Steroid hormone receptor ERR1 (Homo sapiens), sequence (P11474 whole entry, looked up, the tested form may be a part): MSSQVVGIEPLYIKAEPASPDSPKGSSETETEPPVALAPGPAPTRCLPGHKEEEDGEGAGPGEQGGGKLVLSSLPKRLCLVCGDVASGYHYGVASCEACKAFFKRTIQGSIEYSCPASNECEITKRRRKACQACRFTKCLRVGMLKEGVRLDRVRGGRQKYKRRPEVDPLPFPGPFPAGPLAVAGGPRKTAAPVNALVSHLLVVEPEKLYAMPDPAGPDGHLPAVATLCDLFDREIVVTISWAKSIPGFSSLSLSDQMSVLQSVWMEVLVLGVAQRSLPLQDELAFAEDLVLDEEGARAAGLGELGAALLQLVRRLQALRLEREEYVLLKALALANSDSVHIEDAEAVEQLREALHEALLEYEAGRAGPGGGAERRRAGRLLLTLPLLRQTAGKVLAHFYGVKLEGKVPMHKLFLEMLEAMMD
Nuclear receptor subfamily 1 group I member 3 (Homo sapiens), sequence (Q14994 whole entry, looked up, the tested form may be a part): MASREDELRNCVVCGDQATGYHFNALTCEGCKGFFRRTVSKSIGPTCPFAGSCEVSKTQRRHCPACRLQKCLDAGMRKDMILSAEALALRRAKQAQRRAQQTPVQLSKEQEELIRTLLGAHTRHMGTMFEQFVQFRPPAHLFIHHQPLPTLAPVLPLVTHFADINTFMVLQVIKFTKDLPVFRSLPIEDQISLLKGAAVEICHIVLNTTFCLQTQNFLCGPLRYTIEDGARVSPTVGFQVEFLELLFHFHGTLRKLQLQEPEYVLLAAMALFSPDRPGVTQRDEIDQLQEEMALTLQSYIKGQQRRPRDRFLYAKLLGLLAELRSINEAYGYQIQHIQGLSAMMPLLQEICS
Paired box protein Pax-6 (Homo sapiens), sequence (P26367 whole entry, looked up): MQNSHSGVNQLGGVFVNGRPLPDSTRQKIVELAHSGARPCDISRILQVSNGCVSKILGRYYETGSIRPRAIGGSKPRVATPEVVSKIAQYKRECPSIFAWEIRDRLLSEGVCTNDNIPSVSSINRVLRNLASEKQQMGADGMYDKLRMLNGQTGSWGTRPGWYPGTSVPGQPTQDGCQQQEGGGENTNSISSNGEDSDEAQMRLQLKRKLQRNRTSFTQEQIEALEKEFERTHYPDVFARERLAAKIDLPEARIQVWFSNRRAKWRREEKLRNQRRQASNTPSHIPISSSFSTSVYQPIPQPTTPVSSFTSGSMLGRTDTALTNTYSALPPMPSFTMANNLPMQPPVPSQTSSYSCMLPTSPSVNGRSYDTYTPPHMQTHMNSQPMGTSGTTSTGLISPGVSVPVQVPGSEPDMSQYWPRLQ

FC(F)(F)C(F)(F)C(F)(F)C(F)(F)C(F)(F)C(F)(F)CCS
not listed: [19] | [20]
inactive: all other assays above

C=CC(F)(F)C(F)(F)C(F)(F)C(F)(F)C(F)(F)C(F)(F)C(F)(F)C(F)(F)C=C
active: [15] 2.76 µM
not listed: [2] | [18]
inactive: all other assays above

FC(F)(Br)C(F)(F)C(F)(F)C(F)(F)C(F)(F)C(F)(F)Br
active: [15] 7.26 µM
not listed: [16] | [20]
inactive: all other assays above

CCCCCCCCCCCCCCCC[N+](C)(C)Cc1ccccc1
active: [6] 132 µM
not listed: [18] | [19] | [20]
inactive: all other assays above

FC(F)(F)C(F)(F)C(F)(F)CI
not listed: [2] | [18]
inactive: all other assays above

CC(C)OC(=O)c1ccccc1C(=O)OC(C)C
active: [13] 14.2 µM | [15] 11.2 µM
not listed: [16] | [19] | [20]
inactive: all other assays above

C=C(C)C(=O)OCC(F)(F)C(F)(F)C(F)(F)F
inactive: [1] | [2] | [19] | [3] | [4] | [5] | [6] | [7] | [8] | [9] | [10] | [11] | [12] | [13] | [15] | [16] | [17] | [20] | [18]
active: [15] 30.7 µM

COC(OC(C)=O)c1ccccc1 (stereo not drawn)
not listed: [18] | [19]
inactive: all other assays above

C=CC(=O)OCC(F)(F)C(F)(F)C(F)(F)C(F)(F)C(F)(F)C(F)(F)C(F)(F)F
active: [15] 15.6 µM
not listed: [16] | [19] | [20]
inactive: all other assays above

c1ccc(-c2ccccc2-c2ccccc2)cc1
active: [6] 100 µM | [7] 100 µM | [15] 2.75 µM
not listed: [16] | [18] | [19] | [20]
inactive: all other assays above

O=C(O)C(F)(OC(F)(F)C(F)(OC(F)(F)C(F)(OC(F)(F)C(F)(F)C(F)(F)F)C(F)(F)F)C(F)(F)F)C(F)(F)F (stereo not drawn)
not listed: [16] | [18] | [19] | [20]
inactive: all other assays above

O=C(O)C(F)(F)C(F)(F)C(F)(F)C(F)(F)C(F)(F)C(F)(F)C(F)(F)C(F)(F)Cl
active: [19] 13.7 µM | [3] 39.2 µM and 35.4 µM | [4] 28.4 µM and 57.9 µM | [9] 50 µM | [10] 50 µM | [11] 50 µM | [12] 74.7 µM and 82.8 µM | [13] 49.3 µM and 67.4 µM | [15] 27.2 µM and 31.4 µM | [17] 58.7 µM and 50 µM
inactive: [1] | [19] | [5] | [6] | [7] | [8] | [9] | [11] | [20]

CCO[Si](CCC(F)(F)C(F)(F)C(F)(F)C(F)(F)C(F)(F)C(F)(F)F)(OCC)OCC
not listed: [14] | [19] | [20]
inactive: all other assays above

CCCCOc1ccc(N)cc1
not listed: [19]
inactive: all other assays above
